The source of these data is PubChem BioAssay.

Activity calls are given as the source filed them. Unless noted, the rule behind the calls is not given here.

Assay [1] concerns XIP peptide (Xip251-270) binding. Briefly: small-molecule binders of XIP peptide, primary screen, biochemical, small-molecule microarray, fluorescence 635/667 nm, 0.1 µg/mL protein (AID 1182). The settings on record: fluorescent protein binding, 635 nm, higher = more signal, called active from +8 up or from −8 down.
The test system of another assay is XIP peptide (Xip251-270). Briefly: small-molecule binders of XIP peptide, primary screen, biochemical, small-molecule microarray, fluorescence 635/667 nm, 0.5 µg/mL protein (AID 1183). The settings on record: small-molecule microarray binding, fluorescence 635 nm; higher = more signal.
A short description of assay [2]: Plasmodium falciparum growth inhibition, primary screen, strain 3D7, DAPI fluorescence, 100 nL (AID 1184).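 Note: parasites grown inside human red blood cells in medium with human serum.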 The settings on record: P. falciparum 3D7 growth, 3 d, higher = more signal.
The target of assay [3] is Homeobox protein Hox-A13 (Mus musculus) (UniProt Q62424). As to the kind of experiment: inhibitors of HoxA13-DNA binding, primary screen, biochemical, fluorescence polarization, labeled oligonucleotide (AID 1185). The settings on record: 15 min, higher = more signal, called active from +8 up or from −8 down.
The nature of assay [4]: inhibitors of hydroxyurea-induced Chk1 phosphorylation, primary screen, imaging, HeLa, phospho-Chk1 antibody, percent positive cells (AID 1186). The settings on record: hydroxyurea-induced phospho-Chk1 immunofluorescence imaging, higher = more signal.
A short description of assay [5]: inhibitors of hydroxyurea-induced Chk1 phosphorylation, primary screen, imaging, HeLa, phospho-Chk1 nuclear intensity (AID 1187). The settings on record: hydroxyurea-induced phospho-Chk1 immunofluorescence imaging, higher = more signal.

Homeobox protein Hox-A13 (Mus musculus), sequence (Q62424 whole entry, looked up): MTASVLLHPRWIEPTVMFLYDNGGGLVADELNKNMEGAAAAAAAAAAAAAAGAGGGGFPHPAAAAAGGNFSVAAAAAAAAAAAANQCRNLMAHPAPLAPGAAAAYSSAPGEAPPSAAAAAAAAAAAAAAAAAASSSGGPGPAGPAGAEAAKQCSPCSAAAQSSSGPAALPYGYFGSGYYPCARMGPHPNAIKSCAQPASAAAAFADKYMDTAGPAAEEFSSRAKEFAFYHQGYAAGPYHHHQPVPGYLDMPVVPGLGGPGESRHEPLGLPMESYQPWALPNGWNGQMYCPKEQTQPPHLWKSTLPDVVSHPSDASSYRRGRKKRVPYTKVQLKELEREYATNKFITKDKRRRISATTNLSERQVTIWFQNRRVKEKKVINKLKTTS

For `COc1ccc([Si](C)(C)[C@@H]2[C@@H](CC(=O)N3CCC[C@H]3CO)O[C@]3(C(=O)N(Cc4ccc(N5CCOC5=O)cc4)c4ccccc43)[C@H]2C)cc1`, the results for the composite z-score (in assay [1]; in the assay with XIP peptide (Xip251-270)) were 0.56 (inactive) and 0.727, respectively. In addition, the z-score in assay [2] is 0.309; in assay [3] it was -3.21 (inactive); in assay [4] it was -1.03 (inactive); in assay [5], -0.48 (inactive).

With `COC(=O)C(CC#Cc1ccc2c(c1)[C@]1(C(=O)N2)[C@H](C(=O)NC[C@H](O)c2ccccc2)[C@H]2C(=O)O[C@H](c3ccccc3)[C@H](c3ccccc3)N2[C@@H]1c1ccccc1OCCO)C(=O)OC`, the composite z-score in assay [1] was 0.0226 (inactive); in the assay on XIP peptide (Xip251-270) it was 0.654. The z-score is -2.33 in assay [2], -1.39 (inactive) in assay [3], 0.0062 (inactive) in assay [4] and 0.0197 (inactive) in assay [5].

For the compound `CC(C)C[C@@H]1NC(=O)[C@@H]2C[C@H](C(=O)NCCCCCCNC(=O)CS)[C@H](c3cccc(OCCO)c3)N2C1=O`, the composite z-score in assay [1] was 1.63 (inactive); in the assay on XIP peptide (Xip251-270) it was 0.839. For the same compound, the z-score is -0.0654 in assay [2], -3.13 (inactive) in assay [3], -0.517 (inactive) in assay [4] and -0.358 (inactive) in assay [5].

In the case of `O=C1C2C=CC(C(O)c3ccc([N+](=O)[O-])cc3)N(Nc3ccccc3F)C2C(=O)N1c1ccccc1` (configuration not stated), the composite z-score in assay [1] was 0.946 (inactive); in the assay on XIP peptide (Xip251-270), 0.679. In addition, the z-score in assay [2] was -0.111; in assay [3] it was -3.41 (inactive); in assay [4], 0.8 (inactive); in assay [5], -0.314 (inactive).

Turning to `C=C(/C(=C/C[C@@H](OC(C)=O)c1cccc(OCCO)c1)c1cnc2ccccc2c1)C(C)C`, the composite z-score in assay [1] was -0.136 (inactive); in the assay with XIP peptide (Xip251-270), 0.725. In addition, the z-score in assay [2] is -2.95; in assay [3], -5.04 (inactive); in assay [4] it was 0.0066 (inactive); in assay [5], 0.0865 (inactive).

For the compound `NC(=O)N1C(=O)C2C(C1=O)C1C=C(CCCO)C2C(c2ccc(CN3CCCC3)cc2)N1Cc1sc2ccccc2c1Cl` (configuration not stated), the composite z-score was -0.211 (inactive) in assay [1] and 0.245 in the assay with XIP peptide (Xip251-270). Also, the z-score in assay [2] was -0.44; in assay [3], -4.57 (inactive); in assay [4], 0.252 (inactive); in assay [5] it was 0.175 (inactive).

Take `O=C1O[C@@H](c2ccccc2)[C@@H](c2ccccc2)N2[C@@H](c3ccc(OCCO)cc3)[C@]3(C(=O)Nc4ccc(C#CCCO)cc43)[C@@H](C(=O)O)[C@H]12`: the composite z-score in assay [1] was 0.901 (inactive); in the assay with XIP peptide (Xip251-270), 0.443. For the same compound, the z-score is 0.612 in assay [2], -5.86 (inactive) in assay [3], -0.368 (inactive) in assay [4] and -0.451 (inactive) in assay [5].

Turning to `C=C(CCCC)C(=O)CC[C@@H](OC(=O)c1ccccc1-c1ccccc1C(=O)O)c1ccccc1OCCO`, the composite z-score in assay [1] is 0.721 (inactive); in the assay on XIP peptide (Xip251-270), 0.145. Further, the z-score in assay [2] is -2.92; in assay [3], -6.26 (inactive); in assay [4], 0.779 (inactive); in assay [5], 1.38 (inactive).

`COC(=O)[C@@]1(Cc2ccc(F)cc2)[C@H]2c3cc(C(=O)N4CCCC4)n(Cc4cc(F)cc5c4OCOC5)c3C[C@H]2CN1C(=O)c1ccccc1`: the composite z-score in assay [1] is 0.602 (inactive); in the assay with XIP peptide (Xip251-270), 0.53. Besides, the z-score is -1.6 in assay [2], -4.07 (inactive) in assay [3], -0.142 (inactive) in assay [4] and -0.121 (inactive) in assay [5].

With `CCCNC(=O)[C@@]1(Sc2ccc(C)cc2)CC(=O)N(Cc2ccccc2Cl)[C@@H]1c1ccc(CO)cc1I`, the composite z-score in assay [1] is 0.263 (inactive); in the assay with XIP peptide (Xip251-270), 0.157. Moreover, the z-score in assay [2] was -0.0495; in assay [3] it was -2.99 (inactive); in assay [4] it was 0.242 (inactive); in assay [5], 0.677 (inactive).

For the compound `CC(C)C(CO)N1C(=O)[C@@H]2C3C(=O)OCCC/C=C\[C@H]3OC23C=CCN(Cc2ccccc2)C(=O)[C@@H]13` (some centres not stated), the composite z-score was 1.22 (inactive) in assay [1] and -0.209 in the assay with XIP peptide (Xip251-270). The z-score in assay [2] was 0.359; in assay [3], -5.12 (inactive); in assay [4] it was -0.932 (inactive); in assay [5] it was -0.842 (inactive).

For the compound `COC(=O)C(CC#Cc1ccc2c(c1)[C@]1(C(=O)N2)[C@H](C(=O)N2CCc3cc(OC)c(OC)cc3C2)[C@H]2C(=O)O[C@H](c3ccccc3)[C@H](c3ccccc3)N2[C@@H]1c1ccccc1OCCO)C(=O)OC`, the figures for the composite z-score (in assay [1]; in the assay on XIP peptide (Xip251-270)) were 0.254 (inactive) and 0.796, respectively. Also, the z-score in assay [2] was -2.23; in assay [3] it was 2.81 (inactive); in assay [4], -0.0915 (inactive); in assay [5], 0.0536 (inactive).

As to `Cc1ccc(S[C@]2(C(=O)NCCCN(C)C)CC(=O)N(C3Cc4ccccc4C3)[C@@H]2c2ccc(CO)cc2I)cc1`, the composite z-score in assay [1] was -0.261 (inactive); with XIP peptide (Xip251-270), 0.315. Besides, the z-score in assay [2] was -0.235; in assay [3], -3.61 (inactive); in assay [4], 0.721 (inactive); in assay [5], 0.848 (inactive).

For `CO[C@H]1O[C@H](CO)[C@@H](OC(=O)Nc2ccc3c(c2)OCO3)[C@H](OC(=O)Nc2ccccc2-c2ccccc2)[C@H]1OC(=O)Nc1ccccc1-c1ccccc1`, the figures for the composite z-score (in assay [1]; with XIP peptide (Xip251-270)) were 0.667 (inactive) and 0.873, respectively. For the same compound, the z-score was -1.92 in assay [2], -3.15 (inactive) in assay [3], 0.0165 (inactive) in assay [4] and 0.444 (inactive) in assay [5].

On to `C=CCOC(=O)[C@@H]1[C@H]2C(=O)O[C@H](c3ccccc3)[C@H](c3ccccc3)N2[C@H](c2ccc(OCCOC(=O)[C@H]3C[C@H]4C(=O)N5CCC[C@H]5C(=O)N4[C@H]3c3cccc(OCCO)c3)cc2)[C@@]12C(=O)Nc1ccc(I)cc12`, for which the composite z-score in assay [1] was 0.781 (inactive); with XIP peptide (Xip251-270) it was 0.875. Also, the z-score in assay [2] was -0.441; in assay [3], 0.634 (inactive); in assay [4], -0.479 (inactive); in assay [5], -0.434 (inactive).

As for `CCCNC(=O)[C@@]1(c2ccc([N+](=O)[O-])cc2)CC(=O)N(C(C)C)[C@@H]1c1ccc(CO)cc1`, the composite z-score in assay [1] is 3.93 (inactive); in the assay on XIP peptide (Xip251-270), 0.228. Also, the z-score was -0.379 in assay [2], -2.6 (inactive) in assay [3], -0.102 (inactive) in assay [4] and -0.105 (inactive) in assay [5].

For `COCCOC(=O)N1C(=O)[C@@]2(c3cc(C#CC4(O)CCCCCC4)ccc31)[C@H](c1ccc(O)cc1)N1[C@H](c3ccccc3)[C@H](c3ccccc3)OC(=O)[C@H]1[C@@H]2C(=O)N1CCCCCCC1`, the values for the composite z-score (in assay [1]; in the assay with XIP peptide (Xip251-270)) were 0.265 (inactive) and 0.747, respectively. Also, the z-score in assay [2] is -1.74; in assay [3], 0.0885 (inactive); in assay [4] it was -0.0596 (inactive); in assay [5], 0.244 (inactive).
